Broadly, the AC50 is the concentration at which the activity in the assay is half-maximal.

In assay [1] the target is Nuclear receptor subfamily 1 group I member 2 (Homo sapiens) (UniProt O75469). In words: NVS_NR_hPXR: NovaScreen (NVS) Nuclear Receptor Binding Assay for human Pregnane X Receptor (PXR) (AID 2283365).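 Note: a drop in FRET signal versus DMSO baseline means the compound binds.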 The procedure, abridged:
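Binding was measured by time-resolved fluorescence resonance energy transfer after a 2 h exposure of extracted human PXR protein without cells. Compounds were first tested at 25 uM in duplicate, with concentration series for actives; DMSO defined baseline.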

The target of assay [2] is Estrogen receptor (Homo sapiens) (UniProt P03372). In words: OT_ERa_GFPERaERE_0480: Odyssey Thera (OT) 8-hour HeLa Transcription Induction Assay for Estrogen Receptor (AID 2283381; active = hit-call score of the fitted dose curve at least 0.9, where 1 is the maximum; inactive = score below 0.9). The procedure, abridged:
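Human cervical HeLa cells were treated for 8 hours, after which ERE-driven GFP induction was measured by fluorescence microscopy; increases over DMSO baseline defined activity.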

In assay [3] the target is Estrogen receptor beta (Homo sapiens) (UniProt Q92731). In words: OT_ER_ERbERb_1440: Odyssey Thera (OT) 24-hour HEK293T Protein-Complementation Assay for Estrogen Receptor-beta/-beta Homodimer (AID 2283380).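 Note: scored as signal increase over DMSO baseline for both agonists and antagonists.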 The procedure, abridged: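 HEK293T cells stably expressing ER beta LBD (aa 310-547) homodimer fragment-complementation reporter, dosed 24 h. Cells formaldehyde-fixed, Draq5-stained; gain in nuclear (agonist) or nuclear plus cytoplasmic (antagonist) fluorescence versus DMSO read by laser scanning cytometry.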

Assay [4] addresses guinea pig Sigma Receptor, Non-selective Binding, SIGMAR1 (gene 100135589) (UniProt Q60492). In words: NVS_OR_gSIGMA_NonSelective: NovaScreen (NVS) Nuclear Receptor Binding Assay for guinea pig Sigma Receptor, Non-selective Binding (AID 2283367). The procedure, abridged:
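Membranes from guinea pig brain incubated with radioligand and test chemical for 1 h, then filtered and scintillation-counted. Duplicate primary testing at 25 uM, with concentration-series follow-up for actives.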

Assay [5] has as its target rat Serotonin Transporter (SERT), Slc6a4 (gene 25553) (UniProt P31652). In words: NVS_TR_rSERT: NovaScreen (NVS) Transporter Assay for rat Serotonin Transporter (SERT) (AID 2283375). The procedure, abridged:
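Steps: rat forebrain membranes dosed with chemical (25 uM duplicate primary; concentration series for actives); 1 h incubation; labelled ligand bound, filtered, counted by scintillation. Activity scored as signal loss vs DMSO.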

The target of assay [6] is Glucocorticoid receptor (Homo sapiens) (UniProt P04150). Put plainly: NVS_NR_hGR: NovaScreen (NVS) Nuclear Receptor Binding Assay for human Glucocorticoid Receptor (GR) (AID 2283363).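 For AC50: activity is loss of specific radioligand binding signal relative to DMSO.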 The procedure, abridged:
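Filter scintillation readout of tritiated/iodinated radioligand displaced by test chemical; cell-free extracted protein; 16 h. DMSO = negative control/baseline. Duplicate single-point 25 uM screen, then concentration-response on actives.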

Assay [7] addresses human Dopamine Transporter (DAT), SLC6A3 (gene 6531) (UniProt Q01959). Put plainly: NVS_TR_hDAT: NovaScreen (NVS) Transporter Assay for human Dopamine Transporter (DAT) (AID 2283374).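 Note: activity means loss of bound radioligand signal relative to DMSO.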 The procedure, abridged: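 hDAT membranes + tritiated/iodinated radioligand, competitive displacement; 1 h; filter scintillation readout. Single conc 25 uM (duplicate), then conc-response for actives. DMSO = negative control.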

Assay [8] addresses human Norepinephrine Transporter (NET), SLC6A2 (gene 6530) (UniProt P23975). In words: NVS_TR_hNET: NovaScreen (NVS) Transporter Assay for human Norepinephrine Transporter (NET) (AID 2283377).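 For AC50: displacement of radioligand from human NET seen as loss of scintillation signal.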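 Note: cell-free membrane protein extracted from CHO cells expressing human NET.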 The procedure, abridged: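 CHO cell extracts expressing the transporter; tritiated or iodinated tracer displaced competitively; filtration plus scintillation readout at 1 h. Single-point duplicates at 25 uM, concentration series for follow-up; activity = signal drop relative to DMSO.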

Assay [9] addresses rat Androgen Receptor (AR), Ar (gene 24208) (UniProt P15207). Put plainly: NVS_NR_rAR: NovaScreen (NVS) Nuclear Receptor Binding Assay for rat Androgen Receptor (AR) (AID 2283366). The procedure, abridged:
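Actives from a duplicate single-concentration (25 uM) primary run went on to concentration series. Displacement of radioligand was counted by filtration and scintillation, 18 h post-dose, using prostate extracts from testosterone-pretreated rats, with DMSO as baseline.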

Records with an inconclusive call do not appear. Calls of active or inactive are those of the source. Rule for the calls, unless noted: active = hit-call score of the fitted dose curve at least 0.9, where 1 is the maximum; inconclusive = response in the unintended direction; inactive = score below 0.9.

Sequence of Estrogen receptor beta (Homo sapiens) (Q92731 whole entry, looked up, the tested form may be a part): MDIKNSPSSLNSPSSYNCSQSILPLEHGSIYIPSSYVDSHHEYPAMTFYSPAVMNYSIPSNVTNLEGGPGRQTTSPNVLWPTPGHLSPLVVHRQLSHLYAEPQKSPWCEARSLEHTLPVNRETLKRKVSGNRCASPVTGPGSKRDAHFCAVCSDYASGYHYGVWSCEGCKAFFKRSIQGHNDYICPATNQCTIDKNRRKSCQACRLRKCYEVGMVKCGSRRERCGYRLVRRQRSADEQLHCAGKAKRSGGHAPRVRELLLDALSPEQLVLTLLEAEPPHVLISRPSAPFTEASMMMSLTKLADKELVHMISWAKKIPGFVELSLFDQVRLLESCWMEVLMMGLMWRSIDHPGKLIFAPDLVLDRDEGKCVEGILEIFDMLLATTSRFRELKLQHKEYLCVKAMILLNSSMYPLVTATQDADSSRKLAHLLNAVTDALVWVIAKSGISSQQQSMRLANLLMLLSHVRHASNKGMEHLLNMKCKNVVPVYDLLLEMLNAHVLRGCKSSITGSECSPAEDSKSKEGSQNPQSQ
Sequence of guinea pig Sigma Receptor, Non-selective Binding, SIGMAR1 (gene 100135589) (Q60492 whole entry, looked up): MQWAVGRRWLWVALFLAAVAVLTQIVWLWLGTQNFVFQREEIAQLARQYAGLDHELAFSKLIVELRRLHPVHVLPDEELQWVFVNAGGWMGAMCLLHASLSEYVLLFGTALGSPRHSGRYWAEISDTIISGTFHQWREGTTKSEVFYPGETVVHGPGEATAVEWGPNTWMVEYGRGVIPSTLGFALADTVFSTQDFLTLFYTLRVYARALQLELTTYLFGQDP
Sequence of Estrogen receptor (Homo sapiens) (P03372 whole entry, looked up): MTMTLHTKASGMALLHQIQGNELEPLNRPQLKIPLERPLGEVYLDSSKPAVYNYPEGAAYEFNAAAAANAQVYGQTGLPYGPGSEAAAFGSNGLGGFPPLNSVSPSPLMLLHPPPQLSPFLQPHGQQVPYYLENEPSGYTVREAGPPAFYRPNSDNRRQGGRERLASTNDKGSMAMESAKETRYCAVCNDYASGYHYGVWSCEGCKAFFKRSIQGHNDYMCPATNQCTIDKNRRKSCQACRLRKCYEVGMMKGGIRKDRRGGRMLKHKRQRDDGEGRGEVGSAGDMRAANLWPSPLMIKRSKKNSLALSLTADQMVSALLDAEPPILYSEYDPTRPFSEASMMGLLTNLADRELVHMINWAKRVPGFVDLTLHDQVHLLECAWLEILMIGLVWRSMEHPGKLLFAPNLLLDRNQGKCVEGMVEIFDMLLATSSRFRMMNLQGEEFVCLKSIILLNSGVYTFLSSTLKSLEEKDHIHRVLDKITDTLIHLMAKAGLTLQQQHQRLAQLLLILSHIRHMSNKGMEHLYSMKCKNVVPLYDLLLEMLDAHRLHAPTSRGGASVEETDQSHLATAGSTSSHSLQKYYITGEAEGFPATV
Sequence of human Norepinephrine Transporter (NET), SLC6A2 (gene 6530) (P23975 whole entry, looked up): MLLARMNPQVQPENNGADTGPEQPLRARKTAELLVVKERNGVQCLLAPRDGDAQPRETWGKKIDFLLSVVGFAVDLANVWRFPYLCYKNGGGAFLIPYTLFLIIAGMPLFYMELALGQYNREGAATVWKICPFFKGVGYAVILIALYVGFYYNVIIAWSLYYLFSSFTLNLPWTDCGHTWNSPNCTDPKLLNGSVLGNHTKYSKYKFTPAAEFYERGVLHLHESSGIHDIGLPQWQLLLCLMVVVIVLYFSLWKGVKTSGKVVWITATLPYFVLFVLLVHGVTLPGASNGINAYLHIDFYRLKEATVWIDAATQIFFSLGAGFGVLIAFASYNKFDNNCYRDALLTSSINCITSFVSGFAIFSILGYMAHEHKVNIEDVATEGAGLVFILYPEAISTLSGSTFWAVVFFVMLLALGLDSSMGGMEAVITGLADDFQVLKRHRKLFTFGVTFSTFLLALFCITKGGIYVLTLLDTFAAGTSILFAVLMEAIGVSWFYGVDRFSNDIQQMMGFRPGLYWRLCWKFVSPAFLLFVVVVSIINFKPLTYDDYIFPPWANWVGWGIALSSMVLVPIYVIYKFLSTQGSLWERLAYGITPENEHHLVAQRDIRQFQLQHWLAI
Sequence of Nuclear receptor subfamily 1 group I member 2 (Homo sapiens) (O75469 whole entry, looked up): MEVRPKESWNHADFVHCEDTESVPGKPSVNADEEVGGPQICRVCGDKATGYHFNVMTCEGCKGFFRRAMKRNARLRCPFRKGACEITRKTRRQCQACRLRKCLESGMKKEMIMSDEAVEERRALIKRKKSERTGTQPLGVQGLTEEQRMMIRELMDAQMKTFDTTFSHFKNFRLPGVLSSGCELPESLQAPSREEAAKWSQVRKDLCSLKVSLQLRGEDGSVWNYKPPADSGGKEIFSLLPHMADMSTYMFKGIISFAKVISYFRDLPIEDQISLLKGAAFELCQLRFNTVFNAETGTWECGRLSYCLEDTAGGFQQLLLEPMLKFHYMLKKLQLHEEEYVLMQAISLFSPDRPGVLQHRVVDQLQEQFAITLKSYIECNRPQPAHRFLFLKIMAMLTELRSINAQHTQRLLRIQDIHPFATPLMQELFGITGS
Sequence of Glucocorticoid receptor (Homo sapiens) (P04150 whole entry, looked up): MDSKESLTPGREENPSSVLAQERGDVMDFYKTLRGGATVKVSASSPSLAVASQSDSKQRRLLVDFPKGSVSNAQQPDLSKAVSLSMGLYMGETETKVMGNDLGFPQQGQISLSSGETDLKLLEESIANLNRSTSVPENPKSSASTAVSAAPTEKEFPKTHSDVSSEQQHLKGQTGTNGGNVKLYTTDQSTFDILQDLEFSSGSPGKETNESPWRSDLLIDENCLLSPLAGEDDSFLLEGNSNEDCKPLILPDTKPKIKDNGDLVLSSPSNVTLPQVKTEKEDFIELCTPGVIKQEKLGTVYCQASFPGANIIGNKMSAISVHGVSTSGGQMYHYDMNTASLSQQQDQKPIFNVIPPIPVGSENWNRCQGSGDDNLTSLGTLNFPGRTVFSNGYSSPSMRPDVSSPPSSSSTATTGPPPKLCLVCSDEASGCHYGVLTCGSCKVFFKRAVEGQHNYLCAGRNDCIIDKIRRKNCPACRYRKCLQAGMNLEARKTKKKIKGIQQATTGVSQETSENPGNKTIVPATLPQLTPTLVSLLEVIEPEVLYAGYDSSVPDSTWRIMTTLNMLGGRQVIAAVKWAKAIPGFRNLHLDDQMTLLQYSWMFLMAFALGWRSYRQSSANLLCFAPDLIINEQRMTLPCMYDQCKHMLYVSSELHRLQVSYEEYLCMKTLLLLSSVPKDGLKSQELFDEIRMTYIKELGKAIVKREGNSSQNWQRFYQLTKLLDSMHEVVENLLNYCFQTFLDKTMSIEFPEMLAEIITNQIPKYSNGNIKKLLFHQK
Sequence of human Dopamine Transporter (DAT), SLC6A3 (gene 6531) (Q01959 whole entry, looked up): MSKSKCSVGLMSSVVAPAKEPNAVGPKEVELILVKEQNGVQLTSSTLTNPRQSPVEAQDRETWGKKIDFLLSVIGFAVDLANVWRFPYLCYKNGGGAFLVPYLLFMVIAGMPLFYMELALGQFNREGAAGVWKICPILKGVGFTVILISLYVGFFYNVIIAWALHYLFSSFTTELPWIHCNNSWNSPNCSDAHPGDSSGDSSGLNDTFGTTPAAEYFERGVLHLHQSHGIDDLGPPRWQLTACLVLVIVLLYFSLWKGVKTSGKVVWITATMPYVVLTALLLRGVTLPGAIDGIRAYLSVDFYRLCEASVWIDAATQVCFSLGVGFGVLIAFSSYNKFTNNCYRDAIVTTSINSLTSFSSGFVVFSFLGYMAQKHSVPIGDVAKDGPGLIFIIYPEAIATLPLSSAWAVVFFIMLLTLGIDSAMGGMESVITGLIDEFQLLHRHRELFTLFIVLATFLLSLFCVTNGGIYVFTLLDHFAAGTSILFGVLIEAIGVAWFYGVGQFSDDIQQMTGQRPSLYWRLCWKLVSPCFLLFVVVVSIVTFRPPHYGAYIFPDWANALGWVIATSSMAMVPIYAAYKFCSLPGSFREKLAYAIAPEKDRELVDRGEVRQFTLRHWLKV
Sequence of rat Serotonin Transporter (SERT), Slc6a4 (gene 25553) (P31652 whole entry, looked up): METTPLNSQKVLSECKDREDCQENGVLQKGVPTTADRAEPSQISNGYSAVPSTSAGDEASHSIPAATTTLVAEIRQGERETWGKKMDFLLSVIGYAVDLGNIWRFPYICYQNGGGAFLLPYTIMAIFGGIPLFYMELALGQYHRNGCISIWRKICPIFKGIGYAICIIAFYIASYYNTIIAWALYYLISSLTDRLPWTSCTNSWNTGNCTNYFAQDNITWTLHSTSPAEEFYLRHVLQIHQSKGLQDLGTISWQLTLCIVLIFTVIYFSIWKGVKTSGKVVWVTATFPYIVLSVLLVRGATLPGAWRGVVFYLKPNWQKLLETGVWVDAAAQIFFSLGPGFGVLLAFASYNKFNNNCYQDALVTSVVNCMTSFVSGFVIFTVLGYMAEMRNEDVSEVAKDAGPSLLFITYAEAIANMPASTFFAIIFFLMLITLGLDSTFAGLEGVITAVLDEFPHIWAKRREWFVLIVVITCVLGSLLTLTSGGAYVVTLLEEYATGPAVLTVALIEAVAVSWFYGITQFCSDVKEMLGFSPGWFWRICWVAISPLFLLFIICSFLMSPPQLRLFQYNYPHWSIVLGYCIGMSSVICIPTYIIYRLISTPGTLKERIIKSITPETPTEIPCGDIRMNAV

As to `CCCCCCCCCCCCCCCC(=O)OC[C@H](O)[C@H]1OC(=O)C(O)=C1O`, the call in assay [1] and in assay [2] was inactive.

Consider `CC(C)c1cccc(O)c1`, for which the result in assay [1] and in assay [2] was inactive. Moreover, the half-maximal activity concentration (AC50) in [3] was 33.5 µM (active).

`CCC/C=C/C=O`: the compound was called inactive in [1], in assay [3] and in assay [2].

Regarding `O=c1cc(-c2ccccc2)oc2cc(O)cc(O)c12`, the compound was called inactive in assay [1]. Besides, the AC50 in [3] was 11 µM (active).

With `CSc1nc(NC2CC2)nc(NC(C)(C)C)n1`, the half-maximal activity concentration (AC50) in assay [1] was 3.05 µM (active).

`O=C=NC1CCC(CC2CCC(N=C=O)CC2)CC1` (stereo not drawn): the half-maximal activity concentration (AC50) in assay [4] is 16.5 µM (active). Moreover, in [5], the result was inactive.

As for `COc1c(Cl)c(Cl)c(Cl)c(Cl)c1Cl`, the result in assay [1] and in [3] was inactive.

Turning to `Cc1ccc(C=O)cc1`, the outcome in assay [6] was inactive.

Take `NC(=O)NC1NC(=O)NC1=O` (stereo not drawn): in assay [1], the result was inactive.

`CCC(=O)/C=C/C1C(C)=CCCC1(C)C` (stereo not drawn): the outcome in assay [1] and in assay [3] was inactive.

As to `COc1cc(C(C)(C)C)c(O)c(C(C)(C)C)c1`, the compound was called inactive in [1].

On to `O=P(c1ccccc1)(c1ccccc1)c1ccccc1`, for which the AC50 in [4] was 6.83 µM (active).

As to `O=C(Cl)c1cccc(C(=O)Cl)c1`, the result in assay [7] and in assay [3] was inactive.

Consider `Cc1ccc(O)c(C(C)(C)C)c1`, for which, in assay [7], the AC50 is 25 µM (active).

Take `CC(C)=CCO`: the call in [4] was inactive.

As for `CNC[C@H](O)c1cccc(O)c1`, the concentration at half-maximal activity (AC50) in assay [7] is 25 µM (active).

Consider `CN(CCOc1ccc(CC2SC(=O)NC2=O)cc1)c1ccccn1` (stereo not drawn), for which the AC50 in assay [5] was 2.07 µM (active).

With `CC(C)=CCCC(C)=CCCC(C)=CCO`, the outcome in [1] was inactive. In assay [3], the AC50 is 12.8 µM (active).

As to `CC(C)C[C@H]1C(=O)N2CCC[C@H]2[C@]2(O)O[C@](NC(=O)[C@@H]3C=C4c5cccc6[nH]c(Br)c(c56)C[C@H]4N(C)C3)(C(C)C)C(=O)N12`, the results for the AC50 in [6] and in assay [1] were 1.44 µM (active) and 1.04 µM (active), respectively.

On to `CCn1c2ccccc2c2cc(N)ccc21`, for which the AC50 was 12.3 µM (active) in [4], 39.3 µM (active) in assay [5] and 12.3 µM (active) in [8].

Turning to `CCCC/C=C\CCCCCCCCCC=O`, the outcome in assay [1] and in assay [3] was inactive.

As for `c1ccc2[nH]ccc2c1`, the call in [1] and in [3] was inactive.

As to `O=C1OC2(c3cc(Br)c(O)c(Br)c3Oc3c2cc(Br)c(O)c3Br)c2c(Cl)c(Cl)c(Cl)c(Cl)c21`, the AC50 in assay [6] is 3.83 µM (active).

On to `c1ccc2sc(SN(C3CCCCC3)C3CCCCC3)nc2c1`, for which the AC50 in assay [4] is 5.3 µM (active).

For `C#C[C@]1(O)CC[C@H]2[C@@H]3CCC4=Cc5oncc5C[C@]4(C)[C@H]3CC[C@@]21C`, the AC50 in [6] was 0.319 µM (active).

Take `CCCCC[Si](OCC)(OCC)OCC`: the compound was classed as inactive in assay [1] and in assay [3].

Take `CC(C)(C#N)c1cc(Cn2cncn2)cc(C(C)(C)C#N)c1`: the compound was called inactive in [1] and in assay [3].

Consider `CC(=O)O[C@]1(C(C)=O)CC[C@H]2[C@@H]3C[C@H](C)C4=CC(=O)CC[C@]4(C)[C@H]3CC[C@@]21C`, for which the AC50 in [6] is 0.00114 µM (active).

For the compound `CCCCCCCCCCCCCOS(=O)(=O)O`, the AC50 was 2.94 µM (active) in [6] and 1.7 µM (active) in assay [9]. Further, the outcome in [1] and in assay [3] was inactive.

As to `Cc1cccc(C)c1C`, the call in assay [5] was inactive.

`Nc1cc([N+](=O)[O-])ccc1Cl`: the result in assay [8] was inactive.

With `COc1cc2ncnc(Nc3cccc(Cl)c3)c2cc1OC`, the AC50 in assay [8] is 1.77 µM (active).

For the origin of these results see PubChem BioAssay (EPA / NIEHS).
